Arbovirus inh – arbovirus infection inhibition | arbovirus infection cell-based antiviral screen | inhibition, % at 10 µM | actives 0.37% (n = 200,000); in the data active means inhibition above about 30%
ROMK mod – modulators of human ROMK potassium channel | P48048 | Tet-inducible ROMK, thallium flux fluorescence; actives lie on both sides | actives 2% (n = 130,000) | B-score at 10 µM | AID 1918;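 active means signal ratio slope over the read window, or its plate-corrected B-score, at least 3 SD from the plate mean, either direction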;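 further: B-score of the F/F0 ratio slope over 7 to 12 s after thallium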
Target sequence (P48048 whole entry, looked up): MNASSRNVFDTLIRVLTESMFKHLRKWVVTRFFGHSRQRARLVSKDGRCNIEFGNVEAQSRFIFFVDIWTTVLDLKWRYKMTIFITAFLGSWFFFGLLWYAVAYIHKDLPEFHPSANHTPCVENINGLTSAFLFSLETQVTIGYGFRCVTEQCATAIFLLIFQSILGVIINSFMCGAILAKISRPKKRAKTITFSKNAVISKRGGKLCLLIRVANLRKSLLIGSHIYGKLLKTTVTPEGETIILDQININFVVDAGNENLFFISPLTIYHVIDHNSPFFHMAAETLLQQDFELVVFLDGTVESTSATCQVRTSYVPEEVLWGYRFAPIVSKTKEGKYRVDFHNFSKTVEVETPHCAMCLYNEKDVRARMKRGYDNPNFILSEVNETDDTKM
Measles CPE – protection of cells from measles virus | Measles virus-infected cells, CPE protection, absorbance | protection (pct of control), % at 4 µM | actives 1.5% (n = 140,000) | AID 841; in the data active means protection mostly above about 24%, no sharp cut-off; inactive means mostly below about 26%
HSV augment – HSV replication enhancement; actives 0.005% (n = 220,000); maximum fold increase; HSV replication augmentation in cells, fold increase; AID 1956; in the data active means maximum fold increase above about 1.5; inconclusive means no clear call, values can overlap the other calls; tested in PC3 cells
Cl transport mod – modulates chloride dependent transport by human KCC2. Q9H2X9. KCC2 cells, thallium flux FluoZin-2 fluorescence. B-score of Tl+ flux slope (higher = more flux/activation; lower = inhibition) at 10 µM. actives 2.2% (n = 190,000);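 active means thallium flux slope and its plate-corrected score both differing from the plate sample mean at a set confidence after two filtering rounds, in either direction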;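 further: slope of fluorescence scaled to starting intensity during 10 to 20 s after thallium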
Hits are given with their value; 0 = inactive; ? = inconclusive; - = no result given. This is a sample that favours compounds with a hit; in the whole collection about 4% have one here.

SMILES | Arbovirus inh | ROMK mod | Measles CPE | HSV augment | Cl transport mod
Cc1csc2c(=O)sc(NC(=O)c3cccs3)nc12 | - | 0 | - | 0 | 0
COc1ccc2nc(/N=C/c3c(C)[nH]n(-c4ccc(C)cc4C)c3=O)sc2c1 | 0 | - | 0 | 0 | 62
O=C(O)c1cc(N/N=C/c2ccc(OCc3ccccc3)cc2)ccc1Cl | 38.7 | 0 | - | 0 | 0
Cc1cccc(OC(=O)n2c(=S)oc3cc(Cl)ccc32)c1 | 0 | - | 0 | 0 | 4.7
NC(=O)c1sc(=S)n2c1[nH]c(=O)c1sccc12 | 0 | 0 | - | ? | 0
Cn1c(NCc2ccccc2O)nc2ccccc21 | 0 | - | 28.2 | 0 | 0
Cc1ccccc1CNc1ccc(C(CC(N)=O)NC(=O)c2ccccc2)cc1[N+](=O)[O-] (centres undefined) | - | - | - | 0 | 0
Cc1cc(OC(F)F)ccc1NC(=O)Nc1ccc([N+](=O)[O-])cc1 | 0 | - | 0 | 0 | 0
COC(=O)C1=C(C(=O)OC)[C@@H]2N(C)c3ccccc3[C@@]23C[C@@H](CO)N=C3N1 | - | - | - | 0 | -
Cc1ccc(C(C)(C)C)c(OCCN2CCCC2)c1 | 0 | 0 | 0 | - | 0
CCOC(=O)Cc1csc(NC(=O)C(C)c2ccc([N+](=O)[O-])cc2)n1 (centres undefined) | 0 | 0 | - | 0 | 0
COc1cc(OC)cc(C(=O)N[C@H](C(=O)OCC(=O)c2ccc3c(c2)NC(=O)CO3)C(C)C)c1 | 0 | 0 | 31.9 | 0 | 0
CC(Oc1ccccc1)C(=O)Nc1nnc(C2CCCCC2)s1 (centres undefined) | 0 | 0 | - | 0 | 0
COC(=O)c1c([N+](=O)[O-])c(OC)c(OC)c(OC)c1[N+](=O)[O-] | 0 | 0 | - | 0 | 0
Cc1ccc(/C=C(\NC(=O)c2ccccc2)C(=O)N2CCCC2C(=O)O)cc1 (centres undefined) | 0 | 0 | - | 0 | 0
O=C(NC1CCCCC1)c1ccc(CNc2ccccc2)o1 | 0 | - | 35.7 | 0 | 0
COc1cc(NC(=O)Cc2cccs2)cc(OC)c1 | 0 | 0 | 33.9 | 0 | 0
CNc1nc(SCc2ccc(C)cc2)nc2c1CCCC2 | 0 | - | 56.9 | 0 | -
COc1cccc(CNC(=O)Cc2ccc(Br)cc2)c1 | 0 | - | 0 | 0 | 0
CCOCCCNC(=O)CN1C(=O)/C(=C\c2ccc(C)cc2)Sc2ccccc21 | 0 | 0 | 0 | 0 | 0
CCOc1ccc(OCc2ccc(C(=O)N3N=C(C(F)F)CC3(O)C(F)F)o2)cc1 (centres undefined) | 0 | 0 | 0 | 0 | 0
N#Cc1sc2nc(-c3cccs3)cc(-c3ccccc3)c2c1N | 0 | - | 0 | 0 | 0
CC(=O)c1c(N)[nH]c(-c2ccccc2)nc1=S | 0 | 4.4 | 0 | 0 | -
O=C(CSc1nc(-c2ccccc2)nc2c1Cc1ccccc1O2)Nc1ccc(C(=O)O)cc1 | 68.3 | 0 | - | 0 | 0
Oc1ccc2oc3c(c2c1C=NCc1ccncc1)CCCC3 | - | - | - | 0 | 0
SMILES | Arbovirus inh | ROMK mod | Measles CPE | HSV augment | Cl transport mod
O=C(O)COc1ccccc1/C=N/NC(=O)c1cc(-c2ccc(F)cc2)nc2ccccc12 | 0 | 0 | - | 0 | 0
CCOc1ccc(NC(=O)CC2C(=O)N(CC)C(=S)N2NC(=O)c2ccncc2)cc1 (centres undefined) | - | 0 | - | 0 | 0
COc1ccc(NS(=O)(=O)c2ccc3oc(Nc4ccc5c(c4)OCCO5)nc3c2)cc1 | 0 | 0 | 93 | 0 | -
COCCCNC(=O)CN1C(=O)c2ccccc2C1=O | 0 | 0 | 0 | 0 | 0
COc1ccc(-c2csc(NC(=O)c3ccco3)n2)cc1 | 65 | 0 | 0 | 0 | 0
CC(=O)c1c(C)n(C)c2ccc(O)cc12 | 0 | 0 | 39.2 | 0 | 0
COc1ccc(N2C(=O)CC(NCc3ccncc3)C2=O)cc1 (centres undefined) | 0 | - | 45 | 0 | 0
Nc1ccc(-c2ccc(C(=O)O)s2)cn1 | 0 | 0 | - | 0 | 0
CCSc1nnc(NC(=O)c2c(-c3ccccc3Cl)noc2C)s1 | 0 | - | 0 | 0 | 0
Cn1c(SCC(=O)N2CCOCC2)nc2sc3c(c2c1=O)CCCC3 | 0 | 0 | 38 | 0 | 0
O=C(CSc1ncnc2c1cnn2-c1ccc(Cl)cc1)NCc1ccc2c(c1)OCO2 | 0 | - | 0 | 0 | 21
O=S(=O)(Nc1cc(Sc2cccc3cccnc23)c(O)c2ccccc12)c1ccc(F)cc1 | 0 | - | 0 | 0 | 48
O=C(CO/N=C/c1c(Cl)cccc1Cl)NNC(=O)c1cccc(Cl)c1 | - | 0 | - | 0 | 0
Cc1cccc(-n2cc(-c3ccccc3)c3c(N4CCOCC4)ncnc32)c1 | 0 | 0 | - | 0 | 0
CC1=C(C)/C(=N\OS(=O)(=O)c2ccccc2)C=CC1=O | 0 | -4.31 | 0 | 0 | -
COc1cc(C2NC(=O)c3ccccc3O2)cc(OC)c1OC (centres undefined) | 0 | - | 0 | 0 | -
O/N=C/c1ccc(-c2cc(Cl)ccc2Cl)o1 | 0 | - | 43 | 0 | 0
O=C(NCc1ccco1)c1cc(-c2cccs2)nc2ccccc12 | 0 | 0 | 58.5 | 0 | 0
Oc1ccc(/C=N/NC(=S)Nc2cccnc2)c(O)c1O | - | - | - | 0 | 0

Bioassay records from PubChem.
